The whole screen tested about 69,000 compounds, of which about 950 (1.4%) showed an effect of 50% or more. Many of the other results were omitted from the sample, so strong results are more common in it than they were.
The molecules below were run on Mycobacterium tuberculosis (assay: Cornell M. t heat shock assay; note: in the data most compounds retested in dose-response had high values).
Format: functional, organism-based
Parameters: dose or concentration left out as unconfirmed
With `Cc1ccc(C(C)N(C)Cc2nc3c(cnn3C)c(=O)[nH]2)c(C)c1` (configuration not stated) the “Percent Effect” value was -15.24%.
`Cc1occc1C(=O)NCC(=O)NCCOc1ccc2c(c1)CCC2` was tested, and the “Percent Effect” value was 50.55%.
With `CC(Sc1nncn1C)C(=O)NCCCOc1ccc(F)cc1` (configuration not stated) the “Percent Effect” value was 9.016%.
In the case of `CC(CCSc1ccccc1)N1CCCN(C(N)=O)CC1` (configuration not stated), the “Percent Effect” value is reported as 30.42%.
`COCC(=O)N1CCC2(CC1)CC(COC)N(Cc1ccccn1)C2.O=C(O)C(F)(F)F` (configuration not stated) was tested, and the “Percent Effect” value was 9.323%.
In the case of `O=C(O)C(F)(F)F.O=C(c1ccc(F)cc1)N1C[C@@H]2CCN(c3cccnc3)C[C@@H]2C1`, the “Percent Effect” value is reported as -7.242%.
For `CSCC(C)C(=O)NCc1c(C)nc2cc(=O)[nH]n2c1C` (configuration not stated), the “Percent Effect” value was 9.376%.
In the case of `N#Cc1ccc(NC2CCN(c3ncccn3)CC2)cc1Cl`, the “Percent Effect” value is reported as -23.07%.
For `O=C(Nc1ccc(=O)n(Cc2ccccc2Cl)c1)C1CC1`, the “Percent Effect” value was 42.02%.
`CNc1cncc(C2CCCN2Cc2ccccn2)n1` (configuration not stated) was tested, and the “Percent Effect” value was -4.503%.
For `CCOC(=O)C1CCN(C(=O)c2cc(Br)ccc2-n2cnnn2)CC1`, the “Percent Effect” value was 2.973%.
For `CCN(CC)c1ccc2ccc(C(=O)O)cn12`, the “Percent Effect” value was 4.754%.
With `CC(=O)c1cc(CN2C[C@H]3CC[C@@H]2CN(S(=O)(=O)N(C)C)C3)cs1` the “Percent Effect” value was -20.68%.
With `Cc1cnn(CC2CN(c3ncnc4ccsc34)CCO2)c1` (configuration not stated) the “Percent Effect” value was 28.88%.
In the case of `CC(C)CC(NCc1cccs1)c1ccccn1` (configuration not stated), the “Percent Effect” value is reported as 99.48%.
With `CCCc1cncnc1N1CCC(NCc2cc3ccccc3[nH]2)CC1` the “Percent Effect” value was 103.5%.
In the case of `CCc1cc(NC2CCOCC2)n2nc(C)c(C)c2n1`, the “Percent Effect” value is reported as -7.332%.
For `COc1ccc(CN2CC[C@H]3O[C@@H](C(=O)NCC4CC4)CC[C@H]32)cc1.O=C(O)C(F)(F)F`, the “Percent Effect” value was -25.68%.
With `CCCc1noc(CCC(=O)NC(C)c2nnc3n2CCCCC3)n1` (configuration not stated) the “Percent Effect” value was -4.52%.
In the case of `COc1ccc(CNC(=O)CN2CCc3ccccc32)cc1`, the “Percent Effect” value is reported as -48.79%.
For `Cc1ccc(CNC2CC3(CCN(CCO)CC3)c3ccccc32)s1.O=C(O)C(F)(F)F.O=C(O)C(F)(F)F` (configuration not stated), the “Percent Effect” value was 0.5733%.
With `CCc1nnc(Nc2cccc(C3CCN(S(=O)(=O)N(C)C)CC3)n2)s1` the “Percent Effect” value was -4.928%.
With `O=C(CS(=O)(=O)c1ccc(Cl)cc1)NC1CCCc2ccccc21` (configuration not stated) the “Percent Effect” value was 17.58%.
With `COCCn1cncc1CN1CCCC(C)(c2ccccc2)C1` (configuration not stated) the “Percent Effect” value was 52.06%.
In the case of `CCN1Cc2cc(F)ccc2N(C(=O)C2CCC2)CCC1=O`, the “Percent Effect” value is reported as 57.03%.
In the case of `O=C(O)C(F)(F)F.O=C(c1ccnnc1)N1C[C@H]2CCC[C@@]2(COCc2ccccn2)C1`, the “Percent Effect” value is reported as -25.48%.
In the case of `Cc1cc(NCCNc2cccnc2)nc(-c2ccccc2O)n1`, the “Percent Effect” value is reported as 65.56%.
For `Cc1ncnc(N2CCCN(c3nc4ccccc4s3)CC2)c1C`, the “Percent Effect” value was 10.22%.
For `CSc1ccc(C(=O)N2CC(=O)N(CC3CC3)CC(O)C2)cc1` (configuration not stated), the “Percent Effect” value was 13.44%.
For `CC(C)c1cnc(CN(C)C2CCN(CCc3ccccn3)C2)o1` (configuration not stated), the “Percent Effect” value was -13.05%.
For `Cc1nnc(N2CCCC3(CN(Cc4ccc(F)cc4)CCO3)C2)o1.O=C(O)C(F)(F)F` (configuration not stated), the “Percent Effect” value was -29.82%.
`Clc1cccc(N2CCC(NCc3ncc[nH]3)C2)c1` (configuration not stated) was tested, and the “Percent Effect” value was 62.08%.
For `COCCNS(=O)(=O)c1cccc2c1CN(C(=O)c1ccccc1)CC2`, the “Percent Effect” value was -0.08173%.
For `CN(CCCc1cc(-c2ccc(F)cc2)n(C)n1)CC(N)=O`, the “Percent Effect” value was 51.67%.
In the case of `Cc1ccc(N2N=C(C(N)=O)S(=O)(=O)c3cccnc32)cc1`, the “Percent Effect” value is reported as 105.6%.
`Cc1ccc(CN2Cc3nnn(C)c3C(COCc3ccccc3)C2)o1.O=C(O)C(F)(F)F` (configuration not stated) was tested, and the “Percent Effect” value was -18.88%.
For `O=C(O)C(F)(F)F.O=C(c1cscn1)N1CCC2(CN(Cc3ccoc3)C2)C1`, the “Percent Effect” value was -1.882%.
`O=C(Cc1ccsc1)N1C[C@@H]2OCCN(CC3CCCO3)[C@@H]2C1.O=C(O)C(F)(F)F` (some centres not stated) was tested, and the “Percent Effect” value was -30.31%.
For `COCCN1CCC(CNCc2c[nH]nc2C(C)(C)C)CC1`, the “Percent Effect” value was -7.94%.
`COCCNC(=O)[C@@]12CCO[C@@H]1CCN(Cc1cc(C)on1)C2.O=C(O)C(F)(F)F` was tested, and the “Percent Effect” value was -5.953%.
`CCc1cc(NC2CCN(S(C)(=O)=O)CC2)n2nc(C)c(C)c2n1` was tested, and the “Percent Effect” value was 105.8%.
With `Cn1ccc(C(=O)N2CCOC3(COCCN(CC4CC4)C3)C2)n1.O=C(O)C(F)(F)F` (configuration not stated) the “Percent Effect” value was 32.82%.
With `O=C(NC1CC1)[C@H]1C[C@H]2OCC[C@H]2N(Cc2cccnc2)C1.O=C(O)C(F)(F)F.O=C(O)C(F)(F)F` the “Percent Effect” value was 0.4638%.
For `CC(C)(C)c1cc(CN2C[C@@H]3CC[C@H](C2)N(Cc2ccccn2)C3)n[nH]1`, the “Percent Effect” value was 82.46%.
`Cc1cc(C(F)(F)F)nc(CCNC(C)Cn2ccnc2)n1` (configuration not stated) was tested, and the “Percent Effect” value was 103.9%.
With `COCCN1CCC2(CC1)CC(NCc1ccc(C)s1)c1ccccc12.O=C(O)C(F)(F)F.O=C(O)C(F)(F)F` (configuration not stated) the “Percent Effect” value was 1.76%.
In the case of `CCN1CCN(C(=O)Cn2nc(C(F)(F)F)c(Br)c2C2CC2)CC1`, the “Percent Effect” value is reported as -4.049%.
`c1ccc(CO[C@H]2C[C@@H]3CN(Cc4cccnc4)C[C@@H]3C2)cc1` was tested, and the “Percent Effect” value was -10.82%.
`Cl.Cl.NCC1CN(c2ncnc3[nH]cnc23)CCO1` (configuration not stated) was tested, and the “Percent Effect” value was -17.53%.
`Cc1nc2cc(-c3nccn3C)nn2c(N2CCC(O)CC2)c1C.Cl` was tested, and the “Percent Effect” value was 0.7953%.
With `Cn1nc(CN2CCCCC2)c2c1CN(C(=O)c1cccc(C#N)c1)C2.O=C(O)C(F)(F)F` the “Percent Effect” value was -14.41%.
In the case of `COc1ccccc1OCCNCc1c(C)nn(C)c1N(C)C.Cl`, the “Percent Effect” value is reported as 31.69%.
In the case of `CN(C)[C@@H]1CCN(C(=O)Cc2cccs2)[C@H]1Cc1cnn(C)c1.O=C(O)C(F)(F)F`, the “Percent Effect” value is reported as 5.582%.
With `CCC1(O)CCCN(c2nc(-c3ccccn3)nc3c2c(C)nn3C)C1` (configuration not stated) the “Percent Effect” value was 100.9%.
With `c1ccc(O[C@H]2COCCN(Cc3cccc4c3OCO4)C2)cc1` the “Percent Effect” value was -21.01%.
With `COCCN1C(=O)CC(N2CCN(c3ccccc3)CC2)C1=O` (configuration not stated) the “Percent Effect” value was 12.72%.
`COc1ccnc(CN2CCCC(CCc3ccc(F)cc3)C2)c1OC` (configuration not stated) was tested, and the “Percent Effect” value was 80.3%.
`Cc1nc(Cc2ccc(F)cc2)cc(C2COCCN2)n1.Cl` (configuration not stated) was tested, and the “Percent Effect” value was 12.05%.
For `CCn1c(C2CCCN2Cc2noc(C(C)(C)C)n2)nc2ccccc21` (configuration not stated), the “Percent Effect” value was 50.31%.
In the case of `Cn1ccc(C(=O)N2CCCC(c3cc(O)n(C)n3)C2)n1` (configuration not stated), the “Percent Effect” value is reported as -7.619%.
`CCN1CCn2c(C)cnc2C12CCN(C(=O)c1ccco1)CC2.O=C(O)C(F)(F)F.O=C(O)C(F)(F)F` was tested, and the “Percent Effect” value was -2.925%.
`Cl.O=C(Nc1ccc(F)cc1)C(c1ccccc1)N1CCOCC1` (configuration not stated) was tested, and the “Percent Effect” value was -22.41%.
`COc1cccc([C@H]2CN(C(=O)c3cc(C)on3)C[C@@H]2N)c1` was tested, and the “Percent Effect” value was -0.4367%.
For `COCCN(C/C=C/c1ccccc1)Cc1nccs1`, the “Percent Effect” value was 1.581%.
`O=C(O)Cn1ccc(=O)c2cc(F)ccc21` was tested, and the “Percent Effect” value was 12.91%.
In the case of `COc1cc(C(=O)Nc2c(C)noc2C)ccc1C`, the “Percent Effect” value is reported as -2.052%.
With `CS(=O)(=O)Cc1ccccc1NCc1cc(Cl)ccc1Cl` the “Percent Effect” value was -12.17%.
With `Cc1cccc(CNC(CN2CCN(C)CC2)c2ccccc2)c1` (configuration not stated) the “Percent Effect” value was -9.551%.
`NC(=O)c1ccc(S(=O)(=O)NCCc2ccccn2)cc1` was tested, and the “Percent Effect” value was 2.755%.
With `Cn1ccc(C(=O)Nc2nccn2Cc2ccccc2Cl)cc1=O` the “Percent Effect” value was 54.71%.
With `O=C(O)C(F)(F)F.O=S(=O)(C1CC1)N1CCCn2cnc(COc3cccnc3)c2C1` the “Percent Effect” value was 9.967%.
`CCn1ccnc1CNCC(c1ccc(C)s1)N1CCOCC1` (configuration not stated) was tested, and the “Percent Effect” value was -18.67%.
In the case of `COc1cccc(S(=O)(=O)NC(=O)CCC2CCCC2)c1`, the “Percent Effect” value is reported as 97.07%.
`Cn1ccnc1CNC1CCCOc2c1ccc1ccccc21` (configuration not stated) was tested, and the “Percent Effect” value was 95.81%.
`O=C(O)C(F)(F)F.O=C(c1cscn1)N1CC[C@@H]2[C@@H]1CCN2C1CCOC1` (some centres not stated) was tested, and the “Percent Effect” value was 5.753%.
In the case of `CCOCC1c2c(ncn2C)CCN1C(=O)c1ccoc1` (configuration not stated), the “Percent Effect” value is reported as 35.15%.
For `CCC1(O)CCCN(c2ncnc3c2c(C)nn3C)C1` (configuration not stated), the “Percent Effect” value was 10.34%.
For `CN(Cc1noc(C2CC2)n1)C1CCN(Cc2ccc(F)c(F)c2)C1` (configuration not stated), the “Percent Effect” value was -5.311%.
With `Cn1cccc1C(=O)N1C[C@H]2CN(CC3CC3)C(=O)[C@H]2C1` the “Percent Effect” value was 12.5%.
For `COc1nccnc1-c1cc(NC2CCNCC2)nc2[nH]ccc12`, the “Percent Effect” value was -16.125%.
For `CC(C)Nc1ncnc2c1CCN(C(=O)[C@H]1CCCO1)CC2`, the “Percent Effect” value was -13.05%.
For `CC(C)(C)c1ccc(OCC(=O)O)c(CN2C[C@H]3C[C@H](O)C[C@H]3C2)c1`, the “Percent Effect” value was -6.021%.
In the case of `COCCN1C[C@H]2CC[C@@H]1CN(Cc1cc(=O)c3cc(C)ccc3[nH]1)C2`, the “Percent Effect” value is reported as 51.84%.
For `CC(C)Nc1nc(C(=O)Nc2ccccn2)cs1`, the “Percent Effect” value was 9.074%.
In the case of `COCCn1cc2c(n1)C(CNCc1cccc(OC)c1)OCC2.O=C(O)C(F)(F)F` (configuration not stated), the “Percent Effect” value is reported as -15.92%.
`CN1CCS(=O)(=O)[C@@H]2CCN(C(=O)CC(C)(C)C)CC[C@@H]21.O=C(O)C(F)(F)F` was tested, and the “Percent Effect” value was -1.789%.
With `Cl.NC1CCc2nc(-c3ccncc3)nc(Nc3cccc(F)c3)c2C1` (configuration not stated) the “Percent Effect” value was 82.22%.
With `Cc1cccnc1C(Cc1ccsc1)NC(=O)Cn1cccnc1=O` (configuration not stated) the “Percent Effect” value was -0.9287%.
With `O=C(CCCNC(=O)C1CCCO1)Nc1ccc(Cl)cc1` (configuration not stated) the “Percent Effect” value was -4.15%.
For `c1nc(N2CCOC(Cn3cncn3)C2)c2sccc2n1` (configuration not stated), the “Percent Effect” value was -23.67%.
For `COc1ccc(NC(=O)C2OC(c3cccs3)=NN2C(C)=O)cc1` (configuration not stated), the “Percent Effect” value was 19.1%.
With `CCn1cc(NC(=O)CN2CCC(Oc3ccc(F)cc3)CC2)c(C)n1.Cl` the “Percent Effect” value was -4.397%.

Reference: ChEMBL document CHEMBL3988442, “University of Dundee, Small-Polar-MMV Screening Library” (2021)
